ATXN viability: cell viability loss in ATXN counter-screen | 0.49% of 400,000 active | S2 cells (HEK-293 line with an ATXN2-luciferase reporter) viability, CellTiter-Fluor protease fluorescence, 24 h | Potency, µM (titrated, usually from 56.7 µM), usual class: cytotoxic; note: nearly all actives have a fitted effect of over 40% in size
HT1080NT lethal: kills 2HG-producing HT-1080-NT fibrosarcoma cells | HT-1080-NT fibrosarcoma viability, CellTiter-Glo ATP luminescence, 48 h | Potency, µM (doses to about 46.1 µM), most hits filed as cytotoxic | 1.6% of 360,000 active | AID 686970;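 note: NT is the 2HG producing partner of a matched IDH1 knockdown line; nearly all actives have a fitted effect of over 55% in size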
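HT-1080-NT; 750 cells/well; 5% FBS RPMI; 48 h compound, 37 degrees C; CellTiter-Glo luminescence; curve fitting and curve-class assignment.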
KB-3-1 tox: kills parental KB-3-1 adenocarcinoma cells | KB-3-1 viability, CellTiter-Glo ATP luminescence, 72 h | Potency, µM (highest dose often 46.1 µM), most hits filed as cytotoxic | 1.4% of 400,000 active; note: nearly all actives have a fitted effect of over 60% in size
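72 h, 37 °C compound treatment of KB-3-1 parental cells; CellTiter-Glo added, 10 min, luminescence read. Data corrected against DMSO-only plates and normalized before curve fitting.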
HT1080 IDH1KD tx: kills HT-1080 cells with IDH1 knockdown | Potency, µM (highest dose often 46.1 µM), hits mostly cytotoxic | HT-1080 IDH1 knockdown viability, ATP luminescence, 48 h | 2% of 360,000 active
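% activity derives from luminescence (CellTiter-Glo), normalised to DMSO and no-cell wells. HT-1080-IDH1KD cells, 750/well, had 48 h compound exposure at 37 °C.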
KB-V1 cytotox: kills drug-selected multidrug resistant KB-V1 cells; KB-V1 MDR cells viability, CellTiter-Glo, 72 h; 3.4% of 400,000 active; Potency, µM (series often up to 46.1 µM), actives largely listed as cytotoxic; AID 1347076; note: nearly all actives have a fitted effect of over 60% in size
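Potencies derive from concentration-effect curves fitted to normalized luminescence (CellTiter-Glo) of KB-V1 cells treated for 72 h at 37 degrees C in phenol-red-free DMEM containing 10% FBS.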
ATXN2 expr inh: ATXN2 expression inhibition | HEK-293 ATXN2-luciferase reporter, luminescence, 24 h | Potency, µM (doses to about 57 µM), most hits filed as inhibitors | 0.72% of 360,000 active | AID 1745845; note: nearly all actives have a fitted effect of over 55% in size
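qHTS (up to 57 uM final) was run with 24 h compound exposure of reporter cells at 37 °C. Each well was multiplexed: SteadyGlo luminescence measured ATXN2-luciferase expression after a fluorogenic Gly-Phe-AFC viability readout (25 uM final).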
Hits are given with their value; n = inactive; u = inconclusive; x = not tested or not shown. In the library only some 6.2% were active in any assay of this set; here they are far more common. Calls come from the whole dose curve; as a rule, active = well fitted curve in the direction sought with a large enough effect; inconclusive = small, poorly fitted or top-dose-only effect, or another doubt; inactive = no such curve, though single readings can be large; an effect the other way counts as inactive or inconclusive.

SMILES	ATXN viability	HT1080NT lethal	KB-3-1 tox	HT1080 IDH1KD tx	KB-V1 cytotox	ATXN2 expr inh
CC(C)(C)C1CCc2c(sc(NC(=O)c3cc(-c4ccc(F)cc4)on3)c2C#N)C1 (centres undefined)	n	x	n	x	n	n
O=C(/C=C\c1cn(-c2ccccc2)nc1-c1ccc2c(c1)OCCO2)N1CCOCC1	u	n	n	n	u	x
COc1ccc(CC(N)c2csc(Nc3ccccn3)n2)cc1 (centres undefined)	u	n	n	u	n	u
CS(=O)(=O)N1CCN(C(=O)CCc2ccccc2)CC1	u	n	n	n	n	n
COc1ccc(C(=O)N2CCCC(c3nc(-c4ccc(OC)c(OC)c4)no3)C2)c(OC)c1 (centres undefined)	n	n	n	n	4.1µM	n
NC(=O)c1ccsc1NC(=O)COc1ccccc1	n	n	n	u	13µM	n
COCc1c(C(=O)NC2CCCCC2)cnn1-c1nccc(-c2cc(C)sc2C)n1	n	x	x	x	x	x
CCN1C(=O)[C@H]2[C@@H](c3ccc(-c4cccc(Cl)c4)cc3)N[C@@](Cc3ccccc3)(C(=O)OC)[C@H]2C1=O	n	n	u	n	n	n
Cc1cc(Br)cn2c(Cc3ccsc3)c(C3CCCCC3)nc12	u	n	n	n	n	n
Cc1c(C(=O)C(=O)N2c3ccccc3CC2C)c2ccccc2n1C (centres undefined)	n	u	23µM	u	21µM	u
CCCOc1ccc2c3c(c(=O)oc2c1OCCC)CCCC3	n	n	n	n	n	n
Cc1ccc(-c2ccc(S(=O)(=O)N3CCN(C)CC3)cc2)cc1	n	n	n	n	13µM	n
Cc1cc(C)n(-c2nc(NCCCN(C)C)c3c4c(sc3n2)CCCC4)n1	x	15µM	u	u	u	22µM
C#CCNC(=O)C[C@@H]1C[C@@]2(C(=O)OC)CC(C)(C)CC=C2N(Cc2cccc3ccccc23)C1=O	x	u	u	u	23µM	x
CNC(=O)c1cccc(-c2ccc3c(N4CCOC[C@H]4C)nc(N4CCOC[C@H]4C)nc3n2)c1	x	x	x	x	x	n
CCOC(=O)C(=Cc1ccc(-n2ccnc2)cc1)C(=O)OCC	x	10.3µM	20.6µM	5.8µM	u	u
CCOc1ccccc1NS(=O)(=O)c1ccc2c(c1)CC(C)N2C(=O)C1CCC1 (centres undefined)	n	x	u	x	u	u
CN(C)c1ccc(CC(=O)N2CCCC(c3cc(C(=O)Nc4ccc(C(C)(C)C)cc4)no3)C2)cc1 (centres undefined)	u	n	n	10.3µM	n	u
CN(CCC(=O)Nc1ccc(Cl)cc1)Cc1ccccc1	n	21µM	u	15µM	n	n
O=C(Cc1ccc2ccccc2c1)NO	x	n	x	n	x	x
COc1ccc(/C=C(\C#N)C(=O)Nc2cc(C)c(Cl)cc2OC)cc1O	n	n	21µM	n	n	x
CC1(C(=O)Nc2ccc3c(c2)OCO3)CCN1C(=O)Cc1cccc2ccccc12 (centres undefined)	n	n	n	n	n	n
O=C(Nc1sc2c(c1C(=O)NCc1ccco1)CCCC2)c1cc(=O)c2cc(Cl)ccc2o1	n	x	n	x	u	n
CN1C(CSCC(F)(F)F)Nc2cc(Cl)c(S(N)(=O)=O)cc2S1(=O)=O (centres undefined)	n	x	x	x	x	n
CC(NCC(O)c1ccc([N+](=O)[O-])cc1)C12CC3CC(CC(C3)C1)C2 (centres undefined)	n	18.4µM	n	23.1µM	n	n
SMILES	ATXN viability	HT1080NT lethal	KB-3-1 tox	HT1080 IDH1KD tx	KB-V1 cytotox	ATXN2 expr inh
Cc1ccc(-c2noc(-c3cccnc3NCc3ccc(Cl)cc3)n2)cc1	n	x	n	x	n	n
COc1ccc(-c2cn(-c3ccc(SC(F)F)cc3)c3[n+]2CCC3)cc1OC	n	n	n	n	n	n
Cc1cccc(NC(=O)CSc2nc3c(oc4ccccc43)c(=O)n2-c2ccccc2)c1	n	n	u	n	u	n
Cc1ccc(N(CC(=O)Nc2ccc3c(c2)OCCO3)S(C)(=O)=O)cc1	n	n	n	n	n	n
CN(C)CCCNS(=O)(=O)c1ccc(NC2CCCCCC2)c([N+](=O)[O-])c1	n	u	18µM	u	u	n
CCCc1cc(NCc2ccccn2)n2nc(C)c(-c3ccccc3)c2n1	u	n	u	u	n	10µM
CCCCc1nc2n[nH]c(N)c2c2c1CCC2	n	n	u	n	0.651µM	n
CCOc1ccc(Cl)cc1S(=O)(=O)N1CCN(c2ccc(F)cc2)CC1	n	n	n	n	n	u
COc1cc(CNC(C)(C)CO)cc(Br)c1OCc1ccc(Cl)cc1Cl	n	16.4µM	u	16.4µM	18.4µM	n
Cc1cccc(C)c1-n1nnnc1C(c1ccnc2ccccc12)N1CCN(C(=O)OCc2ccccc2)CC1 (centres undefined)	n	n	u	n	n	n
CC1(C(=O)NCc2ccccc2)CN(S(C)(=O)=O)CC(=O)N1Cc1cccc(F)c1 (centres undefined)	x	n	n	n	n	x
CCC(=O)Nc1ccc2c(c1)OC[C@@H](C)N(Cc1cccc(F)c1)C[C@@H](C)[C@@H](OC)CN(C)C2=O	x	n	n	n	u	x
Cc1cc(S(=O)(=O)N2CCN(c3ccccc3C)CC2)ccc1F	n	n	n	n	n	n
Cc1ccc(C(NC(=O)N2CCOCC2)=C(Cl)Cl)cc1F	n	u	n	14.1µM	n	n
CC(C)(C)c1cc(NC(=O)CCSc2nnc3ccccn23)cc(C(C)(C)C)c1	n	n	n	u	3.66µM	u
Cc1cc(NCc2ccccn2)n2nc(C)c(-c3ccc(Cl)cc3)c2n1	n	u	n	20.6µM	u	u
CC[C@]12CCCN3CCc4c(n(c5ccccc45)C(=O)C1)[C@@H]32	u	u	u	n	4.1µM	u
COc1ccc(-c2oc3ccc(N4CCOCC4)cc3c2C#CC2(O)CCCCC2)cc1	u	u	21µM	21µM	n	n
COc1cc(O)c(C(CC(=O)N2CCOCC2)c2ccc(OC)c(OC)c2)c(OC)c1 (centres undefined)	x	x	n	x	n	x
Cc1[nH]c2ccccc2c1/C=N/Nc1ccc([N+](=O)[O-])cc1	x	9.2µM	n	u	n	n
Cc1ccc(S(=O)(=O)Nc2ccc(C(=O)Nc3cc(C)on3)cc2)cc1	n	n	n	n	n	n
CCCN(C(=O)COc1cc(=O)n(CC)c2ccccc12)c1ccc(C(C)C)cc1	u	x	u	x	13µM	u
Cc1ccccc1-n1nc(C)c2cc(C(=O)N3CCN(S(=O)(=O)c4ccccc4)CC3)sc21	n	n	n	n	23µM	n
OCCCn1c(-c2ccccc2)csc1=Nc1ccccc1	u	n	n	n	u	n
O=C(CSc1nc(-c2ccc(Cl)cc2)cs1)Nc1cccc([N+](=O)[O-])c1	u	16µM	u	u	u	x

Assay outcomes: PubChem, National Center for Advancing Translational Sciences (NCATS)
